Source: PubChem BioAssay (National Center for Advancing Translational Sciences (NCATS))
Rows were chosen to be rich in hits. Some 4.7% of all compounds tested hit in one or more screens of this group.
D1 potentiator: potentiators of human D1 dopamine receptor. hit rate 0.036% among 360,000. potentiation, % at 10 µM. HEK293 TREx D1 cells, calcium flux, dopamine EC20 potentiation. P21728. AID 504651; in the data active = potentiation above about 30%
D1 antag: blocks dopamine activation of the human D1 receptor; P21728; HEK293 TREx D1 cells, calcium flux, dopamine EC80; active compounds read low; activity change, negative = inhibition, % at 10 µM; hit rate 3.2% among 360,000; AID 504652; in the data active = activity change below about -30%
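Inducible Hek293 Trex D1 cells (tetracycline, overnight, 30 C). Calcium dye 30–90 min RT. Antagonist mode: EC80 dopamine added after 180 s compound read.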
TRHR agonist: agonists of human TRH receptor | TRHR cells, calcium flux fluo-8, FDSS agonist mode | activation, % at 2 µM | hit rate 0.18% among 360,000
Target sequence (P34981 whole entry, looked up): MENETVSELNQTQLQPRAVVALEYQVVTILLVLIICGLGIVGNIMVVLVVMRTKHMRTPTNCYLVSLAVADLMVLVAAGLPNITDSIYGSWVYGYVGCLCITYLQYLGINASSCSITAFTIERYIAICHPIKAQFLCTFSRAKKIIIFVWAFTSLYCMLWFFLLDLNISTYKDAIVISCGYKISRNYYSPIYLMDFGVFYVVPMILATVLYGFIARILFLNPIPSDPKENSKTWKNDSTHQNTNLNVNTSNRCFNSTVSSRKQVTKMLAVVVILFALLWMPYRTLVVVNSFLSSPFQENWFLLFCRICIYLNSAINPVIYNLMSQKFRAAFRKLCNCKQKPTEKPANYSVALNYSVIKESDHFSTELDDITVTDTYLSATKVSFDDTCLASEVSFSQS
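Fluo-8-loaded TRHR cells; 10 s baseline, compound added, kinetic Ca2+ fluorescence read 1/s, agonist mode.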
D1 agonist: activates the human D1 dopamine receptor; P21728; HEK293 T-REx D1 cells, calcium flux, agonist mode; activation, % at 2 µM; hit rate 1% among 360,000
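Agonism was scored from calcium flux recorded over 180 s (1 read/s) after pintool compound addition, following a 10-cycle baseline. Cells were inducible force-coupled HEK293 TREx D1, plated overnight at 30 C and loaded with no-wash calcium dye.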
TRHR PAM: allosteric enhancers of human TRH receptor; P34981; hit rate 0.66% among 360,000; enhancement, % at 2 µM; TRHR cells, fluo-8 calcium fluorescence, EC20 TRH enhancement; in the data active = enhancement above about 30%
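Enhancer read-out: after compound pinning and an initial kinetic agonist-mode read, an EC20 of TRH (10 nM final) was injected and fluo-8 calcium signal (Ex 480/Em 530) followed at 1 s/cycle for 100 cycles in TRHR-expressing cells.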
Numbers stand for hits. Rule as the data show it, unless noted: active = activation above about 30%; inactive = the rest.

Results for Cc1ccc2nc(-c3ccc(Cl)cc3)cc(C(=O)OCC(=O)c3ccccc3)c2c1 ?
D1 potentiator: inactive; D1 antag: inactive; TRHR agonist: inactive; D1 agonist: inactive; TRHR PAM: inactive

How did COc1ccccc1NC(=O)C(C)N(C)CCOc1ccccc1 (stereo unspecified) do in these assays?
D1 potentiator: inactive; D1 antag: inactive; TRHR agonist: inactive; D1 agonist: inactive; TRHR PAM: inactive

Results for CN(C)c1ccc(/C=C2\SC(=O)N(CCc3nnc(N)s3)C2=O)cc1 ?
D1 potentiator: inactive; D1 antag: inactive; TRHR agonist: inactive; D1 agonist: 62.0; TRHR PAM: inactive

What do the screens show for `O=C(OCc1ccccc1Cl)c1ccc(-n2cnnc2)cc1`?
D1 potentiator: inactive; D1 antag: -36; TRHR agonist: inactive; D1 agonist: inactive; TRHR PAM: inactive

What do the screens show for `CC(NC(=O)c1ccc2c(c1)OCO2)c1ccccc1` (stereo unspecified)?
D1 potentiator: inactive; D1 antag: inactive; TRHR agonist: inactive; D1 agonist: inactive; TRHR PAM: inactive

Results for O=C(O)c1cccc(N/N=C/c2cccnc2)c1 ?
D1 potentiator: inactive; D1 antag: -31; TRHR agonist: inactive; D1 agonist: inactive; TRHR PAM: inactive

What do the screens show for `Cc1cc2c(c(=O)o1)C1O[C@](c3ccsc3)(Cc3ccccc31)O2`?
D1 potentiator: inactive; D1 antag: inactive; TRHR agonist: inactive; D1 agonist: inactive; TRHR PAM: inactive

What do the screens show for `COc1cc(C(CC(=O)N2CCOCC2)c2c(OC)cc(OC)c3ccc(=O)oc23)cc(OC)c1OC` (stereo unspecified)?
D1 potentiator: inactive; D1 antag: inactive; TRHR agonist: inactive; D1 agonist: inactive; TRHR PAM: inactive

What do the screens show for `CC(C)CN(C(=O)c1cccc(S(=O)(=O)N2CCN(Cc3ccccc3)CC2)c1)C1CCS(=O)(=O)C1` (stereo unspecified)?
D1 potentiator: inactive; D1 antag: inactive; TRHR agonist: inactive; D1 agonist: inactive; TRHR PAM: inactive

What do the screens show for `Cc1cc(O)c(C(c2ccccc2)N2CCN(c3ccccc3)CC2)c(=O)n1Cc1ccco1` (stereo unspecified)?
D1 potentiator: inactive; D1 antag: inactive; TRHR agonist: inactive; D1 agonist: inactive; TRHR PAM: inactive

Results for COc1ccccc1/C=C/C(=O)OCC(=O)N1c2ccccc2CC1C (stereo unspecified) ?
D1 antag: inactive; TRHR agonist: inactive; D1 agonist: inactive; TRHR PAM: inactive

How did CCCN(CCC)CC(O)Cn1cc(/C=C/C(=O)c2ccc(OCC)cc2)c2ccccc21 (stereo unspecified) do in these assays?
D1 potentiator: inactive; D1 antag: -31.9; TRHR agonist: inactive; D1 agonist: 68.9; TRHR PAM: inactive

What do the screens show for `O=C(CNC(=O)C1CCCCC1)NNC(=O)c1ccccc1Br`?
D1 potentiator: inactive; D1 antag: -35.3; TRHR agonist: inactive; D1 agonist: inactive; TRHR PAM: inactive

How did Cc1ccc(C(=O)NC2CCN(CCCC(=O)c3ccc(F)cc3)CC2)cc1 do in these assays?
D1 potentiator: inactive; D1 antag: -38.5; TRHR agonist: inactive; D1 agonist: inactive; TRHR PAM: inactive

What do the screens show for `Cc1cc(C)n2nc(-c3ccsc3-n3c(C)ccc3C)cc2n1`?
D1 potentiator: inactive; D1 antag: -55; TRHR agonist: inactive; D1 agonist: inactive; TRHR PAM: inactive

What do the screens show for `CC(C)CC(=O)Nc1ccc(F)c(Cl)c1`?
D1 potentiator: inactive; D1 antag: inactive; TRHR agonist: inactive; D1 agonist: inactive; TRHR PAM: inactive

How did CN(C)c1ccc(CNC(=O)C2CCN(S(=O)(=O)c3ccc4[nH]c(=O)ccc4c3)CC2)cc1 do in these assays?
D1 potentiator: inactive; D1 antag: -41; TRHR agonist: inactive; D1 agonist: inactive; TRHR PAM: inactive

Results for COc1ccc(C(=O)NCCc2csc(-c3ccc(Cl)cc3)n2)c(OC)c1 ?
D1 potentiator: inactive; D1 antag: inactive; TRHR agonist: inactive; D1 agonist: inactive; TRHR PAM: 36.4

What do the screens show for `COc1cccc(OCc2cc(C(=O)N(C)C3CC(C)(C)NC(C)(C)C3)no2)c1`?
D1 potentiator: inactive; D1 antag: inactive; TRHR agonist: inactive; D1 agonist: inactive; TRHR PAM: inactive

Results for Cc1oc2ccc(O)c(CN3CCN(C)CC3)c2c1C(=O)Nc1cccc(C(F)(F)F)c1 ?
D1 potentiator: inactive; D1 antag: -46; TRHR agonist: inactive; D1 agonist: 62; TRHR PAM: inactive

Results for Cc1c(C)n(CC(O)CN2CCCCCC2)c2ccccc12 (stereo unspecified) ?
D1 potentiator: inactive; D1 antag: inactive; TRHR agonist: inactive; D1 agonist: inactive; TRHR PAM: inactive

Results for Cc1ccccc1CCNC(=O)c1ccc2c(c1)c(C)c(C)n2C ?
D1 potentiator: inactive; D1 antag: inactive; TRHR agonist: inactive; D1 agonist: inactive; TRHR PAM: inactive

Results for CN1CCN(C2Cc3ccccc3Sc3ccc(Cl)cc32)CC1 (stereo unspecified) ?
D1 potentiator: inactive; D1 antag: -105; TRHR agonist: inactive; D1 agonist: inactive; TRHR PAM: inactive

How did COc1ccc(CNc2ncc(-c3ccc(F)cc3)n2C)cc1OC do in these assays?
D1 potentiator: inactive; D1 antag: -41.3; TRHR agonist: inactive; D1 agonist: inactive; TRHR PAM: inactive

Results for CCCCC(=O)Nc1nc2c(OC)cc([N+](=O)[O-])cc2s1 ?
D1 potentiator: inactive; D1 antag: -34; TRHR agonist: inactive; D1 agonist: inactive; TRHR PAM: inactive

What do the screens show for `COc1ccccc1CNS(=O)(=O)c1ccc(-n2cnnn2)c(C)c1`?
D1 potentiator: inactive; D1 antag: -31; TRHR agonist: inactive; D1 agonist: inactive; TRHR PAM: inactive

What do the screens show for `COc1ccccc1N=C1NC(=O)/C(=C/c2ccc(N(C)C)cc2)S1`?
D1 potentiator: inactive; D1 antag: inactive; TRHR agonist: inactive; D1 agonist: 108.1; TRHR PAM: inactive

Results for Cc1ccc(-n2c(SCC(=O)N3CCOCC3)nc(O)c(Cc3ccccc3)c2=O)cc1 ?
D1 potentiator: inactive; D1 antag: -31; TRHR agonist: inactive; D1 agonist: inactive; TRHR PAM: inactive

Results for Cc1c(Cl)c([N+](=O)[O-])nn1CCCC(=O)Nc1cccc(Cl)c1Cl ?
D1 potentiator: inactive; D1 antag: inactive; TRHR agonist: inactive; D1 agonist: inactive; TRHR PAM: inactive

What do the screens show for `O=C(O)CCC(=O)N1CCc2cc(S(=O)(=O)NCc3ccc(F)cc3)ccc21`?
D1 potentiator: inactive; D1 antag: inactive; TRHR agonist: inactive; D1 agonist: inactive; TRHR PAM: inactive

Results for COc1ccc(-c2cc(C(F)(F)F)nc(SCC(=O)N3CCCCC3)n2)cc1OC ?
D1 potentiator: inactive; D1 antag: inactive; TRHR agonist: inactive; D1 agonist: inactive; TRHR PAM: inactive
